Results taken from PubChem BioAssay (NCATS).
Results filed as inconclusive are left out. Entries that show only a call come without a potency. Activity calls are given as the source filed them. The call rests on the fitted dose curve; in most records, active means well fitted inhibition curve with a large enough effect; inconclusive means small, poorly fitted or top-dose-only effect; inactive means no such curve, though single readings can be large or run the other way.

tested on: Zika virus NS2B-NS3 protease (unlinked complex); experiment: Primary screen GU Rhodamine qHTS for Zika virus inhibitors: Unlinked NS2B-NS3 protease assay (AID 1347159); conditions: Recombinant ZIKV NS2B-NS3 protease, Rhodamine110 substrate fluorescence; series mostly up to 107 µM; further: nearly all actives have a fitted effect of over 60% in size
Procedure, shortened: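 Noncovalent NS2B hydrophilic domain–NS3 protease domain complex (25 nM) preincubated 15 min at room temperature with compounds (up to 114 microM) in 10 mM Tris-HCl pH 8.0, 0.01% Tween 20; 1.5 microM Rhodamine110 substrate added, fluorescence change over 15 min fitted to Hill equation.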
Potency means the concentration at half of the fitted maximal effect.

Row | Compound | Potency | activity change, negative = inhibition
1 | COc1cc2c(Oc3ccc(-c4cnc(Nc5ccc(F)cc5)n(C)c4=O)cc3F)ccnc2cc1OCCCN1CCOCC1 | inactive | –
2 | Cc1coc2c1C(=O)C(=O)c1c-2ccc2c1CCCC2(C)C | 22.4 µM (active) | –
3 | O=C(Cc1ccc(-c2ccc(OCCN3CCOCC3)cc2)cn1)NCc1ccccc1 | inactive | –
4 | CC(=O)Nc1nc(C)c(-c2ccc(Cl)c(S(=O)(=O)NCCO)c2)s1 | inactive | –
5 | CC(C)c1cc(C(=O)N2Cc3ccc(CN4CCN(C)CC4)cc3C2)c(O)cc1O | inactive | –
6 | NC(=O)Nc1cc(-c2cccc(F)c2)sc1C(=O)N[C@H]1CCCNC1 | inactive | –
7 | Cc1nc(N)ncc1-c1nc(N2CCOCC2)c2sc(C(C)(C)O)cc2n1 | inactive | –
8 | COc1ccc(-c2cc3c(C)nc(N)nc3n(C3CCC(OCCO)CC3)c2=O)cn1 (stereo not given) | inactive | –
9 | CCCCOc1c(C(=O)c2c(F)cc(C)cc2F)cnc2n[nH]cc12 | inactive | –
10 | c1ccc2c(CCNc3ccc(Nc4ccncc4)cc3)c[nH]c2c1 | inactive | –
11 | Cc1c(CN2CCN(S(C)(=O)=O)CC2)sc2c(N3CCOCC3)nc(-c3cnc(N)nc3)nc12 | inactive | –
12 | CN(C)Cc1c(C(=O)NCCOc2ccc(C(=O)NO)cc2)oc2ccccc12 | inactive | –
13 | CC1(C)CC(=O)c2c(C(F)(F)F)nn(-c3ccc(C(N)=O)c(NC4CCC(OC(=O)CN)CC4)c3)c2C1 (stereo not given) | inactive | –
14 | COc1cccc2c(NCc3ccccc3)nc(-n3c(N)nc4ccccc43)nc12 | 50.1 µM (active) | –
15 | Nc1ncnc2c1c(-c1cccc(OCc3ccccc3)c1)cn2C1CC(CN2CCCC2)C1 (stereo not given) | inactive | –
16 | Nc1ccccc1NC(=O)c1ccc(CNC(=O)OCc2cccnc2)cc1 | inactive | –
17 | NC1(Cc2ccc(Cl)cc2)CCN(c2ncnc3[nH]ccc23)CC1 | inactive | –
18 | CC(=O)Nc1sc2c(c1-c1nc3ccccc3s1)CNC2 | inactive | –
19 | COc1c(OCCCN2CCOCC2)ccc2c3n(c(=NC(=O)c4cnc(N)nc4)nc12)CCN3 | – | 19.8% [at 19.1 µM] (inactive)
20 | Nc1cc(C(F)(F)F)c(-c2cc(N3CCOCC3)nc(N3CCOCC3)n2)cn1 | inactive | –

Row | Compound | Potency | activity change, negative = inhibition
21 | COc1ccc(C(=O)CC2(O)C(=O)Nc3c(Cl)ccc(Cl)c32)cc1 (stereo not given) | inactive | –
22 | CC(C)(O)c1cc2nc(-c3cnc(N)nc3)nc(N3CCOCC3)c2s1 | inactive | –
23 | Cc1cc(Nc2cc(N3CCN(C)CC3)nc(Sc3ccc(NC(=O)C4CC4)cc3)n2)n[nH]1 | inactive | –
24 | O=C(Nc1ncc(-c2cc(C(F)F)nn2-c2c(Cl)cccc2Cl)s1)C1CC1 | inactive | –
25 | CC1(O)CC(c2nc(-c3ccc4ccc(-c5ccccc5)nc4c3)c3c(N)nccn23)C1 (stereo not given) | inactive | –
26 | COc1cc2c(NC3CCN(C(C)C)CC3)nc(C3CCCCC3)nc2cc1OCCCN1CCCC1 | inactive | –
27 | CNC(=O)c1ccccc1Nc1nc(Nc2ccc(N3CCOCC3)cc2OC)ncc1Cl | inactive | –
28 | CCNC(=O)Nc1ccc2ncc(Nc3ccc(C)cc3)nc2n1 | 25.1 µM (active) | –
29 | C[C@]1(CO)CN(c2cc(C(=O)Nc3ccc4c(c3)-c3c(c(C(N)=O)nn3-c3ccc(F)cc3)CC4)c(Cl)cn2)C[C@@]1(C)CO | inactive | –
30 | COC(=O)Nc1ccc(-c2nc(N3CCOCC3)c3cnn(C4CCN(Cc5cccnc5)CC4)c3n2)cc1 | inactive | –
31 | CC(O)C1C(=O)N2C(C(=O)O)=C(SC3CNC(C(=O)N(C)C)C3)C(C)C12 (stereo not given) | inactive | –
32 | COC(=O)Nc1nc2ccc(C(=O)c3ccc(F)cc3)cc2[nH]1 | inactive | –
33 | Cn1cc(-c2ccncc2)c(-c2ccc(OCc3ccc4ccccc4n3)cc2)n1 | inactive | –
34 | CCn1nnc2c(N3CCOCC3)nc(-c3ccc(NC(=O)Nc4ccc(C(=O)N5CCN(C)CC5)cc4)cc3)nc21 | inactive | –
35 | C=CC(=O)Nc1cccc(Oc2nc(Nc3ccc(N4CCN(C)CC4)cc3OC)ncc2Cl)c1 | inactive | –
36 | COc1cc2c(Nc3ccc(NC(=O)c4ccccc4)cc3)ncnc2cc1OCCCN1CCOCC1 | inactive | –
37 | Cn1cc(-c2[nH]c3cc(NC(=O)[C@H](N)C4CCCCC4)cc4c3c2C=NNC4=O)cn1 | inactive | –
38 | Clc1cccc(-c2nnnn2Cc2cccnc2)c1Cl | inactive | –
39 | CS(=O)(=O)c1ccc(-c2cnc(N)c(C(=O)Nc3ccccc3)n2)cc1 | inactive | –
40 | O=C(Nc1nc2cccc(-c3ccc(CN4CCS(=O)(=O)CC4)cc3)n2n1)C1CC1 | inactive | –

tested on: Zika virus NS2B-NS3 protease (linked construct); experiment: Primary screen NINDS Rhodamine qHTS for Zika virus inhibitors (AID 1347160); conditions: purified NS2B-NS3 protease, Rhodamine110 substrate fluorescence; series mostly up to 57.1 µM; further: nearly all actives have a fitted effect of over 55% in size
Procedure, shortened: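 Purified linked NS2B-NS3 protease (NS2B hydrophilic domain joined to NS3 protease by flexible linker), 25 nM in 10 mM Tris-HCl pH 8.0, 0.01% Tween 20. Compounds titrated, 15 min preincubation at room temperature; 1.5 microM Rhodamine110 substrate, FITC fluorescence change over 15 min.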

Row | Compound | Potency | outcome
41 | COc1cc2c(Oc3ccc(-c4cnc(Nc5ccc(F)cc5)n(C)c4=O)cc3F)ccnc2cc1OCCCN1CCOCC1 | inactive | –
42 | Cc1coc2c1C(=O)C(=O)c1c-2ccc2c1CCCC2(C)C | 14.1 µM (active) | –
43 | O=C(Cc1ccc(-c2ccc(OCCN3CCOCC3)cc2)cn1)NCc1ccccc1 | inactive | –
44 | CC(=O)Nc1nc(C)c(-c2ccc(Cl)c(S(=O)(=O)NCCO)c2)s1 | inactive | –
45 | CC(C)c1cc(C(=O)N2Cc3ccc(CN4CCN(C)CC4)cc3C2)c(O)cc1O | inactive | –
46 | NC(=O)Nc1cc(-c2cccc(F)c2)sc1C(=O)N[C@H]1CCCNC1 | inactive | –
47 | Cc1nc(N)ncc1-c1nc(N2CCOCC2)c2sc(C(C)(C)O)cc2n1 | inactive | –
48 | COc1ccc(-c2cc3c(C)nc(N)nc3n(C3CCC(OCCO)CC3)c2=O)cn1 (stereo not given) | inactive | –
49 | CCCCOc1c(C(=O)c2c(F)cc(C)cc2F)cnc2n[nH]cc12 | inactive | –
50 | c1ccc2c(CCNc3ccc(Nc4ccncc4)cc3)c[nH]c2c1 | inactive | –
51 | Cc1c(CN2CCN(S(C)(=O)=O)CC2)sc2c(N3CCOCC3)nc(-c3cnc(N)nc3)nc12 | inactive | –
52 | CN(C)Cc1c(C(=O)NCCOc2ccc(C(=O)NO)cc2)oc2ccccc12 | inactive | –
53 | CC1(C)CC(=O)c2c(C(F)(F)F)nn(-c3ccc(C(N)=O)c(NC4CCC(OC(=O)CN)CC4)c3)c2C1 (stereo not given) | inactive | –
54 | COc1cccc2c(NCc3ccccc3)nc(-n3c(N)nc4ccccc43)nc12 | inactive | –
55 | Nc1ncnc2c1c(-c1cccc(OCc3ccccc3)c1)cn2C1CC(CN2CCCC2)C1 (stereo not given) | inactive | –
56 | Nc1ccccc1NC(=O)c1ccc(CNC(=O)OCc2cccnc2)cc1 | inactive | –
57 | NC1(Cc2ccc(Cl)cc2)CCN(c2ncnc3[nH]ccc23)CC1 | inactive | –
58 | CC(=O)Nc1sc2c(c1-c1nc3ccccc3s1)CNC2 | inactive | –
59 | COc1c(OCCCN2CCOCC2)ccc2c3n(c(=NC(=O)c4cnc(N)nc4)nc12)CCN3 | – | inactive [at 10.7 µM]
60 | Nc1cc(C(F)(F)F)c(-c2cc(N3CCOCC3)nc(N3CCOCC3)n2)cn1 | inactive | –

Row | Compound | Potency | outcome
61 | COc1ccc(C(=O)CC2(O)C(=O)Nc3c(Cl)ccc(Cl)c32)cc1 (stereo not given) | inactive | –
62 | CC(C)(O)c1cc2nc(-c3cnc(N)nc3)nc(N3CCOCC3)c2s1 | inactive | –
63 | Cc1cc(Nc2cc(N3CCN(C)CC3)nc(Sc3ccc(NC(=O)C4CC4)cc3)n2)n[nH]1 | inactive | –
64 | O=C(Nc1ncc(-c2cc(C(F)F)nn2-c2c(Cl)cccc2Cl)s1)C1CC1 | inactive | –
65 | CC1(O)CC(c2nc(-c3ccc4ccc(-c5ccccc5)nc4c3)c3c(N)nccn23)C1 (stereo not given) | inactive | –
66 | COc1cc2c(NC3CCN(C(C)C)CC3)nc(C3CCCCC3)nc2cc1OCCCN1CCCC1 | inactive | –
67 | CNC(=O)c1ccccc1Nc1nc(Nc2ccc(N3CCOCC3)cc2OC)ncc1Cl | inactive | –
68 | CCNC(=O)Nc1ccc2ncc(Nc3ccc(C)cc3)nc2n1 | 35.5 µM (active) | –
69 | C[C@]1(CO)CN(c2cc(C(=O)Nc3ccc4c(c3)-c3c(c(C(N)=O)nn3-c3ccc(F)cc3)CC4)c(Cl)cn2)C[C@@]1(C)CO | inactive | –
70 | COC(=O)Nc1ccc(-c2nc(N3CCOCC3)c3cnn(C4CCN(Cc5cccnc5)CC4)c3n2)cc1 | inactive | –
71 | CC(O)C1C(=O)N2C(C(=O)O)=C(SC3CNC(C(=O)N(C)C)C3)C(C)C12 (stereo not given) | inactive | –
72 | COC(=O)Nc1nc2ccc(C(=O)c3ccc(F)cc3)cc2[nH]1 | inactive | –
73 | Cn1cc(-c2ccncc2)c(-c2ccc(OCc3ccc4ccccc4n3)cc2)n1 | inactive | –
74 | CCn1nnc2c(N3CCOCC3)nc(-c3ccc(NC(=O)Nc4ccc(C(=O)N5CCN(C)CC5)cc4)cc3)nc21 | inactive | –
75 | C=CC(=O)Nc1cccc(Oc2nc(Nc3ccc(N4CCN(C)CC4)cc3OC)ncc2Cl)c1 | inactive | –
76 | COc1cc2c(Nc3ccc(NC(=O)c4ccccc4)cc3)ncnc2cc1OCCCN1CCOCC1 | inactive | –
77 | Cn1cc(-c2[nH]c3cc(NC(=O)[C@H](N)C4CCCCC4)cc4c3c2C=NNC4=O)cn1 | inactive | –
78 | Clc1cccc(-c2nnnn2Cc2cccnc2)c1Cl | inactive | –
79 | CS(=O)(=O)c1ccc(-c2cnc(N)c(C(=O)Nc3ccccc3)n2)cc1 | inactive | –
80 | O=C(Nc1nc2cccc(-c3ccc(CN4CCS(=O)(=O)CC4)cc3)n2n1)C1CC1 | inactive | –
